# Only a selection was taken, and the strongest signals are over-represented in it overall.
# Key:
# Experiment in all cases: glycan array binding signal (z-score within array); higher = stronger binding
# Settings in all cases: glycan notation: IUPAC condensed, linker removed
# Fuc(a1-2)Gal = molecular target: Fuc(a1-2)Gal
# Outline: (§1)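 Negative Z-scores can be read as non-binding. The Z-score is calculated within each array and then averaged across arrays of one protein sequence at different concentrations or buffers and across linkers. Arrays, 3228 in all, were curated from the Consortium for Functional Glycomics database and kept only where the protein sequence was available.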
# [1] = molecular target: Fuc(a1-2)Gal(b1-3)GalNAc(b1-3)Gal(b1-4)Glc
# Outline: as §1
# [2] = molecular target: Gal(b1-3)GalNAc(b1-3)Gal(b1-4)Glc
# Outline: as §1
# [3] = molecular target: Gal(b1-3)GalNAc(b1-4)Gal(b1-4)Glc
# Outline: as §1
# Gal(b1-4)Glc = molecular target: Gal(b1-4)Glc
# Outline: as §1
# Gal(b1-4)GlcNAc = molecular target: Gal(b1-4)GlcNAc
# Outline: as §1
# [4] = molecular target: Gal(b1-4)GlcNAc(b1-3)Gal(b1-4)Glc
# Outline: as §1
# [5] = molecular target: Gal(b1-4)GlcNAc(b1-3)Gal(b1-4)GlcNAc(b1-3)Gal(b1-4)GlcNAc
# Outline: as §1
# GalNAc(b1-4)GlcNAc = molecular target: GalNAc(b1-4)GlcNAc
# Outline: as §1
# [6] = molecular target: GlcNAc(a1-3)Gal(b1-4)GlcNAc
# Outline: as §1
# [7] = molecular target: GlcNAc(a1-6)Gal(b1-4)GlcNAc
# Outline: as §1
# GlcNAc(b1-3)Gal = molecular target: GlcNAc(b1-3)Gal
# Outline: as §1
# [8] = molecular target: GlcNAc(b1-3)Gal(b1-3)GalNAc
# Outline: as §1
# [9] = molecular target: GlcNAc(b1-6)Gal(b1-4)GlcNAc
# Outline: as §1
# [10] = molecular target: Man(a1-2)Man(a1-2)Man(a1-3)Man
# Outline: as §1
# [11] = molecular target: Neu5Gc(a2-3)Gal(b1-4)GlcNAc
# Outline: as §1
# [12] = molecular target: Fuc(a1-2)Gal(b1-4)GlcNAc(b1-3)Gal(b1-4)GlcNAc
# Outline: as §1
# [13] = molecular target: Fuc(a1-2)Gal(b1-4)GlcNAc6S
# Outline: as §1
# Fuc(a1-2)GlcNAc = molecular target: Fuc(a1-2)GlcNAc
# Outline: as §1
# [14] = molecular target: Fuc(a1-2)[Gal(a1-3)]Gal(b1-4)[Fuc(a1-3)]GlcNAc
# Outline: as §1
# [15] = molecular target: Fuc(a1-2)[GalNAc(a1-3)]Gal(b1-4)[Fuc(a1-3)]GlcNAc
# Outline: as §1
# [16] = molecular target: Fuc(a1-3)[Gal3S(b1-4)]GlcNAc6S
# Outline: as §1
# Gal(a1-4)Gal(b1-4)Gal = molecular target: Gal(a1-4)Gal(b1-4)Gal
# Outline: as §1
# Gal(b1-3)Gal = molecular target: Gal(b1-3)Gal
# Outline: as §1
# [17] = molecular target: Gal(b1-3)GalNAc(b1-3)Gal(b1-4)GlcNAc
# Outline: as §1
# [18] = molecular target: Gal(b1-3)[Neu5Ac(b2-6)]GlcNAc
# Outline: as §1
# Gal(b1-4)Glc6S = molecular target: Gal(b1-4)Glc6S
# Outline: as §1
# [19] = molecular target: Gal(b1-4)GlcNAc(b1-6)[Gal(b1-3)]GalNAc
# Outline: as §1
# Gal3S(b1-4)GlcNAc6S = molecular target: Gal3S(b1-4)GlcNAc6S
# Outline: as §1
# Gal3S6S(b1-4)GlcNAc = molecular target: Gal3S6S(b1-4)GlcNAc
# Outline: as §1
# Gal3S6S(b1-4)GlcNAc6S = molecular target: Gal3S6S(b1-4)GlcNAc6S
# Outline: as §1
# GalNAc(a1-3)Gal = molecular target: GalNAc(a1-3)Gal
# Outline: as §1
# Glc(b1-6)Glc = molecular target: Glc(b1-6)Glc
# Outline: as §1
# Man(a1-2)Man(a1-3)Man = molecular target: Man(a1-2)Man(a1-3)Man
# Outline: as §1
# [20] = molecular target: Neu5Ac(a2-3)Gal(b1-3)[Fuc(a1-4)]GlcNAc(b1-3)Gal(b1-4)[Fuc(a1-3)]GlcNAc
# Outline: as §1
# [21] = molecular target: Neu5Ac(a2-3)Gal(b1-4)GlcNAc6S
# Outline: as §1
# [22] = molecular target: Neu5Ac(a2-3)Gal(b1-4)[Fuc(a1-3)]GlcNAc(b1-3)Gal(b1-4)[Fuc(a1-3)]GlcNAc(b1-3)Gal(b1-4)[Fuc(a1-3)]GlcNAc
# Outline: as §1
# Neu5Ac(a2-6)Gal(b1-4)Glc = molecular target: Neu5Ac(a2-6)Gal(b1-4)Glc
# Outline: as §1
# [23] = molecular target: Neu5Ac(a2-8)Neu5Ac(a2-8)Neu5Ac(a2-3)[GalNAc(b1-4)]Gal(b1-4)Glc
# Outline: as §1
# [24] = molecular target: Neu5Ac(b2-6)Gal(b1-4)GlcNAc
# Outline: as §1
# [25] = molecular target: Fuc(a1-2)Gal(b1-4)[Fuc(a1-3)]GalNAc(b1-3)Gal(b1-4)[Fuc(a1-3)]GlcNAc(b1-3)Gal(b1-4)[Fuc(a1-3)]GalNAc
# Outline: as §1
# [26] = molecular target: Fuc(a1-3)[Gal(b1-4)]GlcNAc(b1-4)Gal(b1-4)[Fuc(a1-3)]GlcNAc(b1-4)Gal(b1-4)[Fuc(a1-3)]GlcNAc
# Outline: as §1
# Gal(b1-3)GalNAc = molecular target: Gal(b1-3)GalNAc
# Outline: as §1
# [27] = molecular target: Gal(b1-3)[GlcNAc(b1-6)]GalNAc
# Outline: as §1
# [28] = molecular target: Gal(b1-4)GlcNAc(b1-3)GalNAc
# Outline: as §1
# Gal4S6S(b1-4)GlcNAc = molecular target: Gal4S6S(b1-4)GlcNAc
# Outline: as §1
# Glc(a1-6)Glc(a1-6)Glc = molecular target: Glc(a1-6)Glc(a1-6)Glc
# Outline: as §1
# [29] = molecular target: Man(a1-2)Man(a1-3)[Man(a1-2)Man(a1-6)]Man
# Outline: as §1
# [30] = molecular target: Man(a1-2)Man(a1-3)[Man(a1-3)[Man(a1-6)]Man(a1-6)]Man(b1-4)GlcNAc(b1-4)GlcNAc
# Outline: as §1
# [31] = molecular target: Man(a1-3)[Man(a1-6)]Man(a1-6)[Man(a1-3)]Man(b1-4)GlcNAc(b1-4)GlcNAc
# Outline: as §1
# [32] = molecular target: Man(a1-3)[Man(a1-6)]Man(b1-4)GlcNAc(b1-4)GlcNAc
# Outline: as §1
# [33] = molecular target: Neu5Ac(a2-3)Gal(b1-3)GalNAc(b1-3)Gal(a1-4)Gal(b1-4)Glc
# Outline: as §1
# [34] = molecular target: Neu5Ac(a2-3)[GalNAc(b1-4)]Gal(b1-4)GlcNAc
# Outline: as §1
# Neu5Gc(a2-3)Gal(b1-4)Glc = molecular target: Neu5Gc(a2-3)Gal(b1-4)Glc
# Outline: as §1
binder,measurement,setting,value
"TbCVNHOa (Tuber borchii), Q5MK11 (protein) GSHIGPYMSYADSSRNAVLTNGGRTLRAECRNADGNWVTSELDLDTCIGNPNGFLGWGMQNFSHSSEDIKLEEGGRKLTCRPKTVDGGFRERQGIDLNRIQNVNGRLVFQ",glycan array binding signal (z-score),Fuc(a1-2)Gal,-0.262
same,glycan array binding signal (z-score),[1],3.46
same,glycan array binding signal (z-score),[2],5.6
same,glycan array binding signal (z-score),[3],-0.271
same,glycan array binding signal (z-score),Gal(b1-4)Glc,-0.264
same,glycan array binding signal (z-score),Gal(b1-4)GlcNAc,-0.238
same,glycan array binding signal (z-score),[4],2.73
same,glycan array binding signal (z-score),[5],-0.058
same,glycan array binding signal (z-score),GalNAc(b1-4)GlcNAc,-0.239
same,glycan array binding signal (z-score),[6],-0.293
same,glycan array binding signal (z-score),[7],-0.292
same,glycan array binding signal (z-score),GlcNAc(b1-3)Gal,-0.283
same,glycan array binding signal (z-score),[8],-0.222
same,glycan array binding signal (z-score),[9],-0.247
same,glycan array binding signal (z-score),[10],3.86
same,glycan array binding signal (z-score),[11],-0.209
"FBG3 (Homo sapiens), Q9H4M3 (protein) MAVGNINELPENILLELFTHVPARQLLLNCRLVCSLWRDLIDLVTLWKRKCLREGFITEDWDQPVADWKIFYFLRSLHRNLLHNPCAEEGFEFWSLDVNGGDEWKVEDLSRDQRKEFPNDQVKKYFVTSYYTCLKSQVVDLKAEGYWEELMDTTRPDIEVKDWFAARPDCGSKYQLCVQLLSSAHAPLGTFQPDPATIQQKSDAKWREVSHTFSNYPPGVRYIWFQHGGVDTHYWAGWYGPRVTNSSITIGPPLP",glycan array binding signal (z-score),Fuc(a1-2)Gal,0.149
same,glycan array binding signal (z-score),[12],-0.582
same,glycan array binding signal (z-score),[13],0.121
same,glycan array binding signal (z-score),Fuc(a1-2)GlcNAc,-0.096
same,glycan array binding signal (z-score),[14],0.034
same,glycan array binding signal (z-score),[15],0.422
same,glycan array binding signal (z-score),[16],1.94
same,glycan array binding signal (z-score),Gal(a1-4)Gal(b1-4)Gal,-0.387
same,glycan array binding signal (z-score),Gal(b1-3)Gal,-0.052
same,glycan array binding signal (z-score),[17],-0.569
same,glycan array binding signal (z-score),[18],-0.544
same,glycan array binding signal (z-score),Gal(b1-4)Glc,0.009
same,glycan array binding signal (z-score),Gal(b1-4)Glc6S,0.065
same,glycan array binding signal (z-score),[19],-0.478
same,glycan array binding signal (z-score),Gal3S(b1-4)GlcNAc6S,2.99
same,glycan array binding signal (z-score),Gal3S6S(b1-4)GlcNAc,1.73
same,glycan array binding signal (z-score),Gal3S6S(b1-4)GlcNAc6S,7.93
same,glycan array binding signal (z-score),GalNAc(a1-3)Gal,-0.033
same,glycan array binding signal (z-score),Glc(b1-6)Glc,1.71
same,glycan array binding signal (z-score),Man(a1-2)Man(a1-3)Man,-0.171
same,glycan array binding signal (z-score),[20],0.235
same,glycan array binding signal (z-score),[21],-0.064
same,glycan array binding signal (z-score),[22],-0.514
same,glycan array binding signal (z-score),Neu5Ac(a2-6)Gal(b1-4)Glc,-0.34
same,glycan array binding signal (z-score),[23],0.271
same,glycan array binding signal (z-score),[24],-0.75
ASA (Allium sativum) (protein) KAHEKERMGRNTPSAKLMSIAAVAAILTILASTCMARNLLTNGEGLYAGQSLNVEPYHFIMQEDCNLVLYDHSTAVWATNTDIPGKKECRAVLQSDGNFVVYDADGRPLWASHSVRGNGNYVLVLQEDGNVVIYGSDIWSTGTYVKAARGPVVVAMNGTVDGGSLIRPVIVNKNHVPVIRKVGTLSRNILRNDEGLYAGQSLDVEPYHFIMHEDCNLVLYDHSTAVWASNTDIPGKKGCKAVLQSDGNFVVYDAEGRSLWASHSVRGNGNYVLVLQEDGNVVIYGSDIWSTDTYRKSARGPVIRKVGTLAGAA,glycan array binding signal (z-score),Fuc(a1-2)Gal,-0.156
same,glycan array binding signal (z-score),[25],-0.081
same,glycan array binding signal (z-score),[26],-0.229
same,glycan array binding signal (z-score),Gal(b1-3)GalNAc,-0.222
same,glycan array binding signal (z-score),[17],-0.231
same,glycan array binding signal (z-score),[27],-0.211
same,glycan array binding signal (z-score),[28],-0.23
same,glycan array binding signal (z-score),Gal4S6S(b1-4)GlcNAc,-0.222
same,glycan array binding signal (z-score),GalNAc(b1-4)GlcNAc,-0.151
same,glycan array binding signal (z-score),Glc(a1-6)Glc(a1-6)Glc,-0.228
same,glycan array binding signal (z-score),[10],6.7
same,glycan array binding signal (z-score),[29],2.2
same,glycan array binding signal (z-score),[30],6.08
same,glycan array binding signal (z-score),[31],5.45
same,glycan array binding signal (z-score),[32],6.64
same,glycan array binding signal (z-score),[33],-0.228
same,glycan array binding signal (z-score),[34],-0.172
same,glycan array binding signal (z-score),Neu5Gc(a2-3)Gal(b1-4)Glc,-0.208
